In PubChem BioAssay one finds composite z-score data, which are given here for 36 compounds.

For the experiment, the system named is Fibrinogen (Alexa647-labelled). The experiment can be described thus: fibrinogen binders on compound microarrays, profiling panel, artefact control for SMM control-protein annotation, biochemical, small-molecule microarray, 635/667 nm fluorescence (AID 1131).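 Further: z-score merges 667 nm fluorescence with per-spot signal-to-noise over triplicate slides.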 The settings on record: fibrinogen-A647 binding fluorescence, higher = more signal.
`CC(CCN1CCCc2nc(C)c(C)cc21)=NOC(C)CN1CCCCc2nc(C)c(C)cc21` (stereo unspecified) had a composite z-score of 0.567.

`CCN1C(=O)[C@@H]2[C@H]3C(=CC[C@@H]2C1=O)C1(OCCCO1)[C@H]1O[C@H]1[C@H]3O` gave a composite z-score of 0.982.

In the case of `Cc1ccc(S(=O)(=O)N[C@@H]2COC(=O)[C@@H](C)COC(=O)CC=C[C@H]2C)cc1`, the composite z-score is 0.466. The compound `COC(=O)C1=C(C)N(Cc2ccccc2)[C@]23O[C@](C(=O)OC)(C(=O)N2[C@@H]1c1ccccc1)C(C(=O)OC)=C3C(=O)OC` came in with a composite z-score of 0.784. Next, `CC(C)CON=C1C[C@@H](O)[C@@H](O)[C@@H]2[C@@H]3C(=O)N(c4ccc(F)cc4F)C(=O)[C@@H]3CC[C@H]12`: 0.424; `CCOC(=O)CCN1C(=O)[C@H]2[C@H]3[C@H](O)[C@H](O)CC(=NOCC(C)C)[C@H]3CC[C@H]2C1=O`: 0.416; `CC(C)=CCCC(C)=CCON=C1C[C@@H](O)[C@@H](O)[C@@H]2[C@@H]3C(=O)N(C(C)(C)C)C(=O)[C@@H]3CC[C@H]12`: 0.199.

Take `C[C@H]1CC[C@H]2C(=O)O[C@H](COc3ccc(C(C)(C)C)cc3)CN2[C@@H]1c1ccc(Br)cc1`: the composite z-score was 0.503. Next, `COC(=O)CC=C[C@@H](C)[C@@H](C=NO[C@@H]1O[C@H](COC(C)=O)[C@@H](OC(C)=O)[C@H](OC(C)=O)[C@H]1OC(C)=O)NS(=O)(=O)c1ccc(C)cc1`: -0.083; `CCOC(=O)[C@H](CC(C)C)NC(=O)CCC1CC(OC(=O)NCc2cccc3ccccc23)CC2(CCCC(COC(=O)NCc3ccncc3)O2)O1` (stereo partly specified): 0.839; `CC(CCN1CCCc2nc(C)c(C)cc21)=NO[C@@H](C)c1cc(-c2c(C)cc(C)cc2C)no1`: 0.745. `O=C1[C@H]2[C@H]3[C@H](O)[C@H](O)CC(=NO[C@@H]4O[C@H](CO)[C@@H](O)[C@H](O)[C@H]4O)[C@H]3CC[C@H]2C(=O)N1c1cccc(Oc2ccccc2)c1` had a composite z-score of 0.574. For `CCOC(=O)NN=C1C[C@@H](O)[C@@H](O)[C@@H]2[C@@H]3C(=O)N(c4ccc(F)cc4F)C(=O)[C@@H]3CC[C@@H]12` the value was 0.331; for `C[C@H]1CC[C@H]2C(=O)OC(CO)CN2[C@@H]1c1ccc(Br)cc1` (stereo partly specified), 0.276.

The compound `Cn1c(=O)n2n(c1=O)[C@H]1[C@H](O)[C@@H]3O[C@@H]3C(=NOCc3ccccc3)[C@H]1CC2` returned a composite z-score of -0.867. As to `O=c1n(-c2ccccc2)c(=O)n2n1CC[C@@H]1C(=NOCc3ccccc3)[C@H]3O[C@H]3[C@@H](O)[C@@H]12`, the composite z-score is -0.468. Next, `C[C@@H]1CC[C@H]2C(=O)O[C@@H](Cc3ccccc3)CN2[C@H]1c1ccc(Br)cc1`: 0.376.

Turning to `CO[C@H]1COC(=O)[C@@H](C)COC(=O)[C@H](C)NC(=O)CC=C[C@H]1C`, the composite z-score was -0.47. For `CO[C@H]1COC(=O)CC=C[C@H](C)[C@@H](OC)COC(=O)[C@@H](C)COC(=O)CC=C[C@@H]1C` the value was -1.26; for `COC(=O)CC=C[C@@H](C)[C@@H](C=NOCC[C@@H]1C=C[C@H](OC(C)=O)[C@@H](COC(C)=O)O1)NS(=O)(=O)c1ccc(C)cc1`, -0.329. Compound `CCOC(=O)CCN1C(=O)[C@H]2[C@H]3[C@H](O)[C@H](O)CC(=NNC(=O)OCc4ccccc4)[C@@H]3CC[C@H]2C1=O` showed a composite z-score of 0.986. For `CC(C)=CCCC(C)=CCON=C1C[C@@H](O)[C@@H](O)[C@@H]2[C@@H]3C(=O)N(Cc4ccccc4)C(=O)[C@@H]3CC[C@@H]12` the value was -0.266; for `C[C@@H](ON=C1[C@H]2CCn3c(=O)n(-c4ccccc4)c(=O)n3[C@H]2[C@H](O)[C@@H]2O[C@H]12)c1cn([C@@H]2COC[C@H]2O)nn1`, 0.544; for `COc1cc(O)c(C(=O)C=Cc2ccc3c(c2)OCO3)c(OC)c1`, 0.0337. Regarding `COC(=O)CC=C[C@@H](C)[C@@H](C=NO[C@H](C)c1cn([C@H](CO)Cc2ccccc2)nn1)NS(=O)(=O)c1ccc(C)cc1`, the composite z-score was 0.951.

With `COc1ccc(O[C@H]2C=C[C@@H](c3ccccc3)O[C@@H]2COC(=O)CCC(C)=NO[C@@H]2O[C@H](COC(C)=O)[C@@H](OC(C)=O)[C@H](OC(C)=O)[C@H]2OC(C)=O)cc1`, the composite z-score was found to be 0.708. For `CCOC(=O)NN=C1C[C@@H](O)[C@@H](O)[C@@H]2[C@@H]3C(=O)N(Cc4ccc5c(c4)OCO5)C(=O)[C@@H]3CC[C@H]12` the value was 0.785.

As for `CCOC(=O)[C@H](CC(C)C)NC(=O)CCC1CC(OC(=O)NCc2cccc3ccccc23)CC2(CCCC(COC(=O)NCCC(C)C)O2)O1` (stereo partly specified), the composite z-score amounted to 0.123.

`CC(C)=CCCC(C)=CCON=C1C[C@@H](O)[C@@H](O)[C@@H]2[C@@H]3C(=O)N(C[C@@H]4CCCO4)C(=O)[C@@H]3CC[C@H]12` registered a composite z-score of 0.499. `CC=CC1=C(CO)C(=O)[C@@H]2O[C@@H]2C1=O` showed a composite z-score of -0.328. For the compound `CO[C@H]1COC(=O)CCC[C@@H](C)[C@H](OC)COC(=O)[C@@H](C)NC(=O)CC=C[C@@H]1C`, the composite z-score was -0.737.

On to `COc1ccc(O[C@H]2C=C[C@@H](c3ccccc3)O[C@@H]2COC(=O)CCC(C)=NOC[C@@H](O)[C@H]2O[C@@H]3OC(C)(C)O[C@@H]3[C@H]2O)cc1`, for which the composite z-score amounted to 0.536.

`O=C(NN=C1C[C@@H](O)[C@@H](O)[C@@H]2[C@@H]3C(=O)N(Cc4ccccc4)C(=O)[C@@H]3CC[C@@H]12)OCc1ccccc1` registered a composite z-score of 0.272.

On to `CCOC(=O)[C@H](CC(C)C)NC(=O)CCC1CC(OC(=O)NCc2cccc3ccccc23)CC2(CCCC(COC(=O)NCCc3ccc(Cl)cc3)O2)O1` (stereo partly specified), for which the composite z-score came out at 0.635.

The compound `CO[C@@H]1C=CCC(=O)N2CCC[C@H]2C(=O)OC[C@@H](C)C(=O)OC[C@H]1C` showed a composite z-score of -0.294. Next, `CC(C)CON=C1C[C@@H](O)[C@@H](O)[C@@H]2[C@@H]3C(=O)N(C4CCCCC4)C(=O)[C@@H]3CC[C@H]12`: 0.657.
